In PubChem BioAssay:
Activity calls are given as the source filed them.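 How the source made its calls, unless noted: active means efflux inhibition above 0.42, the validation set average plus 4 SD; inconclusive means no clear call, values can overlap the other calls; inactive means the rest.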

Key:
[1] = reduced mouse 2C T cell binding to pMHC/ICAM-1 vesicles – MLPCN validation set, flow cytometry, LFA-1/ICAM-1 modulator project, pilot screen (AID 2523;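 active means response below a set limit, under 55% cells CD8-positive and vesicle-bound, and CD8 cells' 90th-percentile brightness under 279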;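 on vesicle binding response: mean PE anti-B7-1 fluorescence of CD8+ cells relative to row control; 100% = QL9-loaded vesicles with DMSO vehicle in the same plate row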); details: 2C mouse CD8+ T cells, at 7 µM, stronger effect = lower value; double positive events: measured here: CD8+/vesicle+ event percentage
[2] = biological target: Integrin beta-1 (Homo sapiens) + Integrin alpha-4 (Homo sapiens) (UniProt P13612+P05556); test: alpha4beta1 integrin LIBS antibody binding reduction – U937 cells, HUTS-21 mAb, flow cytometry, validation set, VLA-4 allosteric modulator project, pilot screen (AID 2674;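 active means inhibition above 50%, about 3 SD of the validation set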;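 further: antibody binding induced by the VLA-4 ligand LDV present at three times its Kd; 0% = LDV ligand with antibody and no compound and 100% = antibody without LDV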); details: HUTS-21 LIBS mAb binding, at 6.7 µM, stronger effect = higher value, binding induced by LDV ligand
Sequence of Integrin beta-1 (Homo sapiens) + Integrin alpha-4 (Homo sapiens) (P05556 whole entry, looked up): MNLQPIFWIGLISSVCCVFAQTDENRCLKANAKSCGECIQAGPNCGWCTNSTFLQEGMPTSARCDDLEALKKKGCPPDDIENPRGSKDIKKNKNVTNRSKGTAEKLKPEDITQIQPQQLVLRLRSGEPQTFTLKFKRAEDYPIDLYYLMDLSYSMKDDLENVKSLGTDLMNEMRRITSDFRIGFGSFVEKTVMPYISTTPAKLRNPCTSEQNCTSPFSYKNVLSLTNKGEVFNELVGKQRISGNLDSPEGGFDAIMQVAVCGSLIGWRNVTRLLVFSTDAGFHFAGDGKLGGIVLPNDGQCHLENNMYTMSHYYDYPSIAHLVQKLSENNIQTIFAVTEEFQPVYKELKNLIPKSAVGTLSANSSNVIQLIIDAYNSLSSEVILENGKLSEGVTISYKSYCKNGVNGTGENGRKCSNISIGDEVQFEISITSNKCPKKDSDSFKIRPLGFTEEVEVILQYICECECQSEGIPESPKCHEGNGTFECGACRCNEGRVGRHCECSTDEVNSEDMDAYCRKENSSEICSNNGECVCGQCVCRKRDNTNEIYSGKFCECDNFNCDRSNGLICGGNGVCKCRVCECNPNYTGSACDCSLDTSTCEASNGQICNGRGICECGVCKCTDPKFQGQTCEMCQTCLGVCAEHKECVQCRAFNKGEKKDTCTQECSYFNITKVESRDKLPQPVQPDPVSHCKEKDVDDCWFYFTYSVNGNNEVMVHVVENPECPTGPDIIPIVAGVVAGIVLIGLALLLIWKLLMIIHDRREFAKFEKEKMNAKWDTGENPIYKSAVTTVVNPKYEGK
Sequence of Integrin beta-1 (Homo sapiens) + Integrin alpha-4 (Homo sapiens) (P13612 whole entry, looked up): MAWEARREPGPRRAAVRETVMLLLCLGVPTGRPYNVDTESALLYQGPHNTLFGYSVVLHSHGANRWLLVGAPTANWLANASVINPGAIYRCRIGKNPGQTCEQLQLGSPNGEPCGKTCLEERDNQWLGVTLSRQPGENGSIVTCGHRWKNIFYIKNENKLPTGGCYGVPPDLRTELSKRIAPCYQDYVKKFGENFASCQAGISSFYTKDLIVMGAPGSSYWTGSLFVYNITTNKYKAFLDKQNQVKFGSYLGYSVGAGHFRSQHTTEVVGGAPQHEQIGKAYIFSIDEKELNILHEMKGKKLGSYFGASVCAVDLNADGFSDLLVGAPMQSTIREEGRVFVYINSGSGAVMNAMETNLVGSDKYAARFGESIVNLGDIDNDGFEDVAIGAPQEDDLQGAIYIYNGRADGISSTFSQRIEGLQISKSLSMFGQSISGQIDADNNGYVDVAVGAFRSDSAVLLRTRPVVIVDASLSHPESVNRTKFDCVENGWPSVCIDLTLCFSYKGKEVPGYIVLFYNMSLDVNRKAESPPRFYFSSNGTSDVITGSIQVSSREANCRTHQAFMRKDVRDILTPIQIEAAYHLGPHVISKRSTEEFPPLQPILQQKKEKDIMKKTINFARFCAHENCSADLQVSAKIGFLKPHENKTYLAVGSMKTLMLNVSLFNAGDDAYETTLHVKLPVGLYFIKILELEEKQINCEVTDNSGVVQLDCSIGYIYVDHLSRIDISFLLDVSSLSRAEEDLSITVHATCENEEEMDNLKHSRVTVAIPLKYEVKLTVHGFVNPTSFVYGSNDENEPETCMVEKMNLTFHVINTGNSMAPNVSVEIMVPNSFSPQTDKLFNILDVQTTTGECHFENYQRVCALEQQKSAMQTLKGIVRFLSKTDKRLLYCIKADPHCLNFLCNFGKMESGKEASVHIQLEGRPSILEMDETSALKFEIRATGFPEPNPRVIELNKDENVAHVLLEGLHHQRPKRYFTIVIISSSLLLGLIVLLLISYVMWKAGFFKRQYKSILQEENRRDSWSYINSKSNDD

[3] = calorie-restriction mimetic ROS inhibitors, yeast – validation compound set, pilot screen (AID 2706;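 active means superoxide response below 65% of plate, a cut near 3 SD across the whole screen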;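 further: yeast exposed to compound for one week at 30 degrees C before staining; 100% = mean of all compound wells on the same plate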); details: S. cerevisiae aging, superoxide DHE fluorescence; at 10 µM, stronger effect = lower value
[4] = biological target: Beta-adrenergic receptor kinase 1 (Homo sapiens) (UniProt P25098); test: GRK2 binders displacing RNA aptamer, biochemical, validation, human GRK2, bead flow cytometry (AID 488806;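 active means aptamer binding inhibition above 30%, about 3 SD of noise from non-fluorescent compounds; inactive means inhibition at or below 30%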); details: bead-bound GRK2, FAM-aptamer displacement, at 10 µM, stronger effect = higher value
Sequence of Beta-adrenergic receptor kinase 1 (Homo sapiens) (P25098 whole entry, looked up): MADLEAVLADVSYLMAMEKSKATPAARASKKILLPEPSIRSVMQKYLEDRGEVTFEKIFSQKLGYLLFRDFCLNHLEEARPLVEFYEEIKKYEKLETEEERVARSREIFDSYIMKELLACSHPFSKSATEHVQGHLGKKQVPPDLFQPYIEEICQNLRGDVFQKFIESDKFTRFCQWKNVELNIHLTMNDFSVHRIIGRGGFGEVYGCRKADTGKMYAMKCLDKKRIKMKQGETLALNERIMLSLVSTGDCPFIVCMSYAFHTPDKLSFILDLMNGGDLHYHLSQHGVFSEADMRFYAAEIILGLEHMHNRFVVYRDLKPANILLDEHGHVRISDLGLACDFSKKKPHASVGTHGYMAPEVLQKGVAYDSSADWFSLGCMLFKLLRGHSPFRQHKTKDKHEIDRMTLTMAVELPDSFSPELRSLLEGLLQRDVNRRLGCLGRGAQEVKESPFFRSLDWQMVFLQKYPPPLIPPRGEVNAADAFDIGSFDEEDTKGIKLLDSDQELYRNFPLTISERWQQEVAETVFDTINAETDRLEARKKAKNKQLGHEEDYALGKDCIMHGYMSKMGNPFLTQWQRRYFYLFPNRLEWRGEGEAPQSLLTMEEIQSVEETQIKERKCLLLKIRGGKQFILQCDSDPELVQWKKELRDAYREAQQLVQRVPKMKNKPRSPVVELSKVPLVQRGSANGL

[5] = biological target: Beta-2 adrenergic receptor (Homo sapiens) (UniProt P07550); test: agonist-induced loss of surface beta2AR – cell-based, FAP fluorogen, flow cytometry, validation set, pilot screen (AID 504459;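 active means percent response above 42, roughly 3 SD of non-fluorescent test compounds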;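 further: agonist-driven loss of surface beta2AR via internalization measured by FAP dye flow cytometry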); details: Am2.2-beta2AR cells, at 10 µM, stronger effect = higher value
Sequence of Beta-2 adrenergic receptor (Homo sapiens) (P07550 whole entry, looked up): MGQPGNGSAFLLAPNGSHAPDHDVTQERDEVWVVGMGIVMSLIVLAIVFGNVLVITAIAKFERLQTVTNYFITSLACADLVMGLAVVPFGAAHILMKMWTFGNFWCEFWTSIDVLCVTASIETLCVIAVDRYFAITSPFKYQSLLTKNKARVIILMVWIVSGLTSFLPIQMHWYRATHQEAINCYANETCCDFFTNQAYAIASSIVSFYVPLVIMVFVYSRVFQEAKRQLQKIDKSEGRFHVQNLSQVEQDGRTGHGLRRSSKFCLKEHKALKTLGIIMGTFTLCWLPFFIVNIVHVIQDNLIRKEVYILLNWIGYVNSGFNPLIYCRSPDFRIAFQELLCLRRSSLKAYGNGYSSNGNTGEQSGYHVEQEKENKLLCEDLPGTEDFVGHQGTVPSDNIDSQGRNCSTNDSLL

[6] = biological target: AP-2 complex subunit beta (Homo sapiens) (UniProt P63010); test: beta-arrestin/AP2 interaction blockers – biochemical, validation set, GST-AP2 beads, flow cytometry, pilot screen (AID 504541;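 active means inhibition above 54%, about 3 SD of non-fluorescent compounds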;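 further: AP2 carries R879A mutation and is captured from E. coli lysate; bead-bound FITC arrestin peptide fluorescence measuring arrestin peptide binding to AP2; 0% = DMSO wells and 100% = excess unlabeled arrestin peptide control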); details: FITC arrestin peptide, at 10 µM, stronger effect = higher value, AP2 beta2 appendage fragment, R879A mutant
Sequence of AP-2 complex subunit beta (Homo sapiens) (P63010 whole entry, looked up, the tested form may be a part, one chain of several): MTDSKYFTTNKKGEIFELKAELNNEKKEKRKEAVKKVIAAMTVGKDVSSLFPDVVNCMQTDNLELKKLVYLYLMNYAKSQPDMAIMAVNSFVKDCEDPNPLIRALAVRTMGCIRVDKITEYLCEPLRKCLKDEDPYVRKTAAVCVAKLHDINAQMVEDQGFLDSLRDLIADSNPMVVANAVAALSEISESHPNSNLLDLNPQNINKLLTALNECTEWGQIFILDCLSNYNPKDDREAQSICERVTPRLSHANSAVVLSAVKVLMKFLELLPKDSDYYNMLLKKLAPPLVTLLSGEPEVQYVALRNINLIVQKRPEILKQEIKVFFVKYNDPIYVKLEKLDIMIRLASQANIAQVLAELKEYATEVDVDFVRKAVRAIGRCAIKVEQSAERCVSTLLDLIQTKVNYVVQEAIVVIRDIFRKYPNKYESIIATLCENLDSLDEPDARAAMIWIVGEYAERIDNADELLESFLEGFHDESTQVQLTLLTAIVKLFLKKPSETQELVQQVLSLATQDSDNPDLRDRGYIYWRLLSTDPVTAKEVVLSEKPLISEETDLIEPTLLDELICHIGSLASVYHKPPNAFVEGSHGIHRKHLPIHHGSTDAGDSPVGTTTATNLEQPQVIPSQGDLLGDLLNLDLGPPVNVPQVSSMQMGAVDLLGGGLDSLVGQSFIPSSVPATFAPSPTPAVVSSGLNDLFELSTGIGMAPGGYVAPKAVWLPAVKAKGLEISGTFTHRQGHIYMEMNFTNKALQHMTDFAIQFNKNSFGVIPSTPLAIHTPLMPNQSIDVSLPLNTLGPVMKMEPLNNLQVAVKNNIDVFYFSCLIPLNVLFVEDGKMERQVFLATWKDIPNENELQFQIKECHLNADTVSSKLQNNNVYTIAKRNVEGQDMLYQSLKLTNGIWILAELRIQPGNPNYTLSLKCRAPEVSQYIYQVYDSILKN

[7] = cytosolic pH regulators acting via V-ATPase – S. cerevisiae, pHLuorin, HTS validation (AID 504600; in the data active means response above about 15%;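 further: plate controls were DMSO for no effect and reference compound for full effect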); details: V-ATPase proton transport, at 10 µM, stronger effect = higher value
[8] = test system: anti-desmoglein-3 scFv antibody binding to human DSG3; test: blockers of pathogenic pemphigus antibody–desmoglein-3 binding – biochemical, validation compound set, bead-based, flow cytometry, pilot screen (AID 588368;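 active means binding below the plate cutoff, the plate median minus 3 SD, with a reading above zero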;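 further: signal is the median channel fluorescence of bead-bound GFP antibody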); details: Protein G beads, DSG3-Fc, scFv-GFP binding, at 10 µM, stronger effect = lower value
[9] = Nile Red efflux blockade in pump-expressing yeast – validation compound set, multiplex, phenotypic, pilot screen (AID 588506);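 further: Nile Red retained in cells so higher fluorescence means more efflux inhibition; 0 = negative control wells and 1 = enniatin B 25 µM full block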; details: S. cerevisiae pump-expressing triplex, Nile Red efflux flow cytometry; at 10 µM; stronger effect = higher value; the pumps come from Candida albicans
[10] = biological target: ATP-binding cassette sub-family B member 6 (Homo sapiens) (UniProt Q9NP58); test: blockers of ABCB6-driven porphyrin uptake – K562-ABCB6 cells, flow cytometry, validation set, pilot screen (AID 588550;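 active means inhibition above the screen-wide mean plus 3 SD, about 51%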;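 further: 0% = DMSO wells and 100% = benzethonium chloride 70 µM positive control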); details: K562-ABCB6 porphyrin accumulation, 1 h, at 10 µM, stronger effect = higher value
Sequence of ATP-binding cassette sub-family B member 6 (Homo sapiens) (Q9NP58 whole entry, looked up): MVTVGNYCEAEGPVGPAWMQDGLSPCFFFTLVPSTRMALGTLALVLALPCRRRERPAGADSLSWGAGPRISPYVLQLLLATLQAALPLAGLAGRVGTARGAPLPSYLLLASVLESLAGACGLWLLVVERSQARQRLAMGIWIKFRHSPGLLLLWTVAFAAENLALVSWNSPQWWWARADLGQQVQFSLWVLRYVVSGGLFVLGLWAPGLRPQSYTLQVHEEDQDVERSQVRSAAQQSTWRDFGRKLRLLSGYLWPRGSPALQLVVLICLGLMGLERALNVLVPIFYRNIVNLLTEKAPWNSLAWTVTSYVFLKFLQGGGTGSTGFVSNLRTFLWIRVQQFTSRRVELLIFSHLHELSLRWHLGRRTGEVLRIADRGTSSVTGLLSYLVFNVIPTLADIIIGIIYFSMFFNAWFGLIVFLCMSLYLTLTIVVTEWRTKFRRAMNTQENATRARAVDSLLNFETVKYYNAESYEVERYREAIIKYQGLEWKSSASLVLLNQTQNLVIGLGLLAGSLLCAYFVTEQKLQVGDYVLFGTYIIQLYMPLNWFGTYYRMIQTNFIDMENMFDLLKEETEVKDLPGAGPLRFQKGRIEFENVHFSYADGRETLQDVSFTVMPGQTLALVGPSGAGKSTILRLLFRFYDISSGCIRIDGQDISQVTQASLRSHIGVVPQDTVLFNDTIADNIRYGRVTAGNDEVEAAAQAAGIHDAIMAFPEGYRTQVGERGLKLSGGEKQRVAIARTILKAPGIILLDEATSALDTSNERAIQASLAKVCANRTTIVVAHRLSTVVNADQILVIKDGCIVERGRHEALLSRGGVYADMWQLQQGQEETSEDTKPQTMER

[11] = AML differentiation inducers, ER-HoxA9 marrow cells – cell-based, GFP/MAC1 double positive, flow cytometry, validation set, primary screen (AID 588685;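 active means differentiation response of at least 50%, scaled between solvent and reference control, from cells with both markers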;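 further: compound exposure lasts four days before antibody staining and flow analysis; 0% = DMSO wells and 100% = 5 µM fulvestrant positive control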); details: stronger effect = higher value, normalized: vehicle 0, fulvestrant 100

Compound | double positive events [1] | vesicle binding response [1] | inhibition [2] | superoxide response (% of plate) [3] | aptamer binding inhibition [4] | response [5] | inhibition [6] | response [7] | binding (% of control) [8] | efflux inhibition (fraction of control) [9] | inhibition [10] | differentiation response [11]
CCOC(=O)/C=C1\NC(C)(C)Cc2cc(OC)c(OC)cc21 | 59.2% | 271% (inactive) | 5.03% (inactive) | 102% (inactive) | 4% (inactive) | 9.33% (inactive) | -4.08% (inactive) | -1.95% (inactive) | 101% (inactive) | 0.08 (inactive) | 7% (inactive) | 31.2% (inactive)
O=c1c2ccccc2nc2n1-c1ccccc1CCC2 | 64.2% | 201% (inactive) | 13% (inactive) | 96.9% (inactive) | 1% (inactive) | -9.83% (inactive) | -5.56% (inactive) | 0.74% (inactive) | 99.2% (inactive) | -0.23 (inactive) | 0% (inactive) | 1.22% (inactive)
CC(=O)OCC(OC(C)=O)C(OC(C)=O)C(OC(C)=O)C(=O)Nc1cccc(C)c1 (stereo unspecified) | 59.9% | 153% (inactive) | -4.52% (inactive) | 110% (inactive) | 3% (inactive) | 4.29% (inactive) | -4.4% (inactive) | 1.1% (inactive) | 97% (inactive) | -0.1 (inactive) | 2% (inactive) | -10.4% (inactive)
COc1cc2c(cc1O)CC[C@@H]1[C@@H]2CC[C@]2(C)[C@@H](O)CC[C@@H]12 | 58.8% | 139% (inactive) | 44.9% (inactive) | 112% (inactive) | -7% (inactive) | -10.9% (inactive) | -5.34% (inactive) | -4.33% (inactive) | 106% (inactive) | 0.04 (inactive) | -1% (inactive) | -9.91% (inactive)
NC(N)=NC(=O)c1nc(Cl)c(N)nc1N | 62.4% | 206% (inactive) | 7.4% (inactive) | 87% (inactive) | 0% (inactive) | -22.4% (inactive) | -4.43% (inactive) | -1.82% (inactive) | 104% (inactive) | -0.04 (inactive) | -2% (inactive) | -3.02% (inactive)
O=C(c1ccccc1F)c1cc2c(cc1[N+](=O)[O-])OCCO2 | 63% | 163% (inactive) | 15% (inactive) | 107% (inactive) | 3% (inactive) | 24.6% (inactive) | -6.21% (inactive) | 1.51% (inactive) | 105% (inactive) | -0.19 (inactive) | 7% (inactive) | -1.65% (inactive)
COc1cc(OC)c(C2C(C#N)=C(N)OC3=C2C(=O)CC(C)(C)C3)cc1OC (stereo unspecified) | 59.9% | 137% (inactive) | 5.61% (inactive) | 109% (inactive) | 2% (inactive) | 10.6% (inactive) | 5.17% (inactive) | -1.86% (inactive) | 102% (inactive) | -0.38 (inactive) | 13% (inactive) | -11.9% (inactive)
O=c1ccc2ccccc2o1 | 62.3% | 162% (inactive) | -3.77% (inactive) | 95.1% (inactive) | -7% (inactive) | 0.92% (inactive) | 1.88% (inactive) | -9% (inactive) | 103% (inactive) | -0.02 (inactive) | -8% (inactive) | 2.74% (inactive)
Oc1ccc(Oc2ncc(Cl)cc2Cl)cc1 | 61.9% | 223% (inactive) | -3.67% (inactive) | 73.7% (inactive) | 2% (inactive) | -11% (inactive) | -4.55% (inactive) | 8.39% (inactive) | 107% (inactive) | 0.12 (inactive) | 6% (inactive) | -12.9% (inactive)
CC(=O)O[C@]1(C(C)=O)CC[C@H]2[C@@H]3C=C(C)C4=CC(=O)CC[C@]4(C)[C@H]3CC[C@@]21C | 65.3% | 252% (inactive) | -0.27% (inactive) | 95.9% (inactive) | 3% (inactive) | -24.4% (inactive) | 1.74% (inactive) | -0.81% (inactive) | 101% (inactive) | 0.29 (inactive) | -2% (inactive) | 7.82% (inactive)
CC1(C)O[C@@H]2C[C@H]3[C@@H]4CCC5=CC(=O)C=C[C@]5(C)[C@@]4(F)[C@@H](O)C[C@]3(C)[C@]2(C(=O)CO)O1 | 61.2% | 123% (inactive) | 0.25% (inactive) | 91.8% (inactive) | -1% (inactive) | 10.2% (inactive) | -3.89% (inactive) | -1.77% (inactive) | 107% (inactive) | -0.22 (inactive) | 2% (inactive) | 40.8% (inactive)
CNc1nc(Nc2ccccc2)nc(OCC(F)(F)F)n1 | 64.8% | 135% (inactive) | 6.95% (inactive) | 98.2% (inactive) | -3% (inactive) | -3.68% (inactive) | 44.3% (inactive) | -7.15% (inactive) | 101% (inactive) | -0.185 (inactive) | -3% (inactive) | 4.2% (inactive)
COc1ccc(CN(CCC(c2ccc(F)cc2)C2CCOC(C)(C)C2)C(=O)c2ccco2)cc1 (stereo unspecified) | 59.4% | 144% (inactive) | -8.62% (inactive) | 104% (inactive) | 5% (inactive) | 22.1% (inactive) | -11.3% (inactive) | 1.03% (inactive) | 101% (inactive) | 0.12 (inactive) | 3% (inactive) | -13.6% (inactive)
